Values without a mark were called inactive. Inconclusive results are not listed. Activity calls are given as the source filed them. Unless noted, calls follow the shape of the dose curve; as a rule, active = well fitted curve in the direction sought with a large enough effect in the repeat runs; inconclusive = weak or mixed curves; inactive = no such curve, though single readings can be large; an effect the other way counts as inactive or inconclusive.

The results in this text go back to PubChem BioAssay (Tox21).

Experiment [1] is described as follows: qHTS assay to identify small molecule antagonists of the estrogen related receptor (ERR) signaling pathway from Tox21 library - cell viability counter screen (AID 1224834). Also: nearly all actives have a fitted effect of over 30% in size. The procedure, abridged: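 Cytotoxicity of test substances is gauged in the same ERR cells used for the antagonist screen, after 17.5 h of compound treatment at 37 C, by CellTiter-Fluor fluorescence measured after 30 min.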

Experiment [2] has as its target Luciferin 4-monooxygenase (Photinus pyralis) (UniProt P08659). The experiment can be described thus: qHTS assay to identify small molecule inhibitors of firefly luciferase (AID 1224835). Also: nearly all actives have a fitted effect of over 25% in size. Also: potency is read from the fitted curve at half-maximal effect. The procedure, abridged: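 Quantitative HTS format; KM concentrations of both substrates. Purified P. pyralis FLuc activity quantified from luminescence images.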
Experiment [3] can be described thus: qHTS assay to identify small molecule agonists of the constitutive androstane receptor (CAR) signaling pathway - cell viability counter screen (AID 1224836). Also: nearly all actives have a fitted effect of over 45% in size. The procedure, abridged: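 HepG2-CYP2B6-hCAR, 2500 cells/well, 4 h pre-incubation; cpd 15 conc + PK11195 0.75 uM final; 23 h, 37 C/5% CO2; CellTiter-Fluor, fluorescence.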
The nature of experiment [4]: qHTS assay to identify small molecule antagonists of the constitutive androstane receptor (CAR) signaling pathway - cell viability counter screen (AID 1224837). Also: nearly all actives have a fitted effect of over 45% in size. Summed up:
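Multiplexed cytotoxicity read-out for the CAR antagonist screen: double-stable HepG2-CYP2B6-hCAR cells co-treated with 50 nM CITCO (final) and compound over 15 concentrations, incubated 23 hr, then assessed by CellTiter-Fluor fluorescence.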

Experiment [5] has as its target Nuclear receptor subfamily 1 group I member 3 (Homo sapiens) (UniProt Q14994). In words: qHTS assay to identify small molecule antagonists of the constitutive androstane receptor (CAR) signaling pathway (AID 1224838). Also: nearly all actives have a fitted effect of over 40% in size. The procedure, abridged:
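Compounds were titrated across 15 concentrations onto HepG2 cells double-stably expressing hCAR and a CYP2B6-2.2kb reporter, together with 50 nM CITCO (final). After 24 h at 37 C, luciferase activity was measured by luminescence.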

Experiment [6] shares this target. In words: qHTS assay to identify small molecule agonists of the constitutive androstane receptor (CAR) signaling pathway (AID 1224839). Also: nearly all actives have a fitted effect of over 15% in size. Also: potency is read from the fitted curve at half-maximal effect.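 As to activation: HepG2 cells stably carrying human CAR and a CYP2B6 luciferase reporter.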 The procedure, abridged: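 HepG2-CYP2B6-hCAR cells, 2500/well, 4 h pre-incubation; compounds 15 conc.; PK11195 0.75 uM final; 24 h, 37 C/5% CO2; ONE-Glo luciferase read.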
Experiment [7] can be described thus: qHTS assay to identify small molecule antagonists of the estrogen related receptor signaling pathway with the pleiotropic PPARgamma coactivator (PGC) from Tox21 10K library - cell viability counter screen (AID 1224840; active = well fitted cell-killing curve with a large enough effect in the repeat runs, not every such curve was filed as active; also: nearly all actives have a fitted effect of over 40% in size). The procedure, abridged: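 Step one, plate 2,000 PGC/ERR cells per well; step two, incubate 6 h at 37 C/5% CO2; step three, pin-transfer compounds; step four, incubate 17.5 h; step five, add CellTiter-Fluor and read fluorescence after 30 min.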

Experiment [8] is described as follows: qHTS assay to identify small molecule antagonists of the estrogen related receptor signaling pathway with the pleiotropic PPARgamma coactivator (PGC) from Tox21 10K library (AID 1224841; call rule not given here; also: actives are mostly falling curves and most rising ones were filed inactive; nearly all actives have a fitted effect of over 50% in size). Summed up: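 Antagonism in this quantitative HTS is taken from loss of luciferase signal in PGC/ERR cells. Cells (2,000/well) are treated with compounds in DMSO after a 6 h settling period and read by One-Glo luminescence after 18 h.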

Experiment [9] can be described thus: qHTS assay to identify small molecule agonists of the estrogen related receptor signaling pathway with the pleiotropic PPARgamma coactivator (PGC) from Tox21 10K library (AID 1224842). Also: nearly all actives have a fitted effect of over 15% in size. Also: potency is read from the fitted curve at half-maximal effect. Summed up:
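PGC/ERR reporter cells (NTP line) were seeded 2,000 per well, rested 6 h at 37 C/5% CO2, then pin-dosed with compounds in DMSO for 18 h at 37 C; luciferase read by One-Glo luminescence after 30 min at room temperature.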

The target of experiment [10] is Thyrotropin receptor (Homo sapiens) (UniProt P16473). In words: qHTS assay to identify small molecule agonists of the thyroid stimulating hormone receptor (TSHR) signaling pathway (AID 1224843; calls by dose curve; also: nearly all actives have a fitted effect of over 45% in size). The procedure, abridged:
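Cell line HEK293 with TSHR; density 800/well. Exposure 30 min RT. Readout HTRF cAMP (cAMP-d2/anti-cAMP-cryptate), 1 h RT before reading.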

Experiment [11] can be described thus: qHTS assay to identify small molecule agonists of the hypoxia (HIF-1) signaling pathway - cell viability counter screen (AID 1224844; calls by dose curve; also: nearly all actives have a fitted effect of over 50% in size). The procedure, abridged: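 Tox21 10K compounds were added to HRE-bla ME-180 cells (0.5% dialyzed FBS) and incubated 17 hrs at 37C; ATP-based CellTiter-Glo luminescence then reported cell viability in the same wells.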
A short description of experiment [12]: qHTS assay to identify small molecule agonists of the hypoxia (HIF-1) signaling pathway (AID 1224846; active = well fitted activation curve with a large enough effect in the signal ratio in the repeat runs, not every such curve was filed as active; the % refers to the signal ratio). The procedure, abridged:
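Steps: seed ME-180 HRE-bla cells (2,000/well, 0.5% dialyzed FBS); incubate 5 hrs at 37C; pin-transfer compounds or DMSO; incubate 17 hrs; add LiveBLAzer B/G substrate CCF4-AM; measure reporter activation by FRET.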

A short description of experiment [13]: qHTS assay to identify small molecule antagonists of the estrogen related receptor (ERR) signaling pathway from Tox21 library (AID 1224848). Also: nearly all actives have a fitted effect of over 50% in size. Summed up: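 Screening used an ERR reporter line supplied by NTP, exposed for 18 h at 37 C to library compounds delivered in DMSO. Signal was luciferase luminescence developed with ONE-Glo at room temperature for 30 min.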

Experiment [14] can be described thus: qHTS assay to identify small molecule agonists of the estrogen related receptor (ERR) signaling pathway from Tox21 library (AID 1224849; calls by dose curve; also: nearly all actives have a fitted effect of over 15% in size). As to conditions: ERR reporter cell line, ONE-Glo luciferase, 18 h; at 92.4 µM (top of the series) unless noted. Summed up:
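Agonist signal is luciferase luminescence from an ERR reporter cell line treated 18 h at 37 C with DMSO-dissolved compounds, read 30 min after ONE-Glo addition at room temperature.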

Experiment [15] can be described thus: qHTS RealTime-Glo MT Cell Viability Assay in HepG2 cells - 24 hour (AID 1224867). Also: nearly all actives have a fitted effect of over 50% in size. The procedure, abridged:
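HepG2 cells (600/well) were dispensed with RealTime-Glo reagents, incubated 5 h at 37 °C, then treated with compounds in DMSO for up to 40 h. Nonlytic NanoLuc luminescence reflecting viable cells was read at each stated time point.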

The nature of experiment [16]: qHTS RealTime-Glo MT Cell Viability Assay in HEK293 cells - 32 hour (AID 1224868). The procedure, abridged: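 HEK293 cells seeded with NanoLuc/prosubstrate reagent, rested 5 h at 37 C, then dosed and kept at 37 C up to 40 h. Nonlytic real-time luminescence from viable cells read at 0, 8, 16, 24, 32 and 40 h.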
The nature of experiment [17]: A CellTox Green Cytotoxicity Assay to monitor cytotoxicity in HEK293 cells - 0 hour (AID 1224869). Also: nearly all actives have a fitted effect of over 50% in size. Summed up:
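Cytotoxicity was tracked continuously in HEK293 cells by a DNA-binding dye excluded from viable cells. Compounds were transferred in DMSO 5 h after seeding; fluorescence was recorded at intervals up to 40 h.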

The nature of experiment [18]: qHTS RealTime-Glo MT Cell Viability Assay in HepG2 cells - 40 hour (AID 1224870). Also: nearly all actives have a fitted effect of over 50% in size. The procedure, abridged: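 HepG2 cells mixed with RealTime-Glo MT reagents (NanoLuc plus cell-permeant prosubstrate) were seeded at 600 cells/well, incubated 5 h at 37 C/5% CO2, then pinned with compounds in DMSO; nonlytic luminescence tracked viability during 40 h treatment.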
Experiment [19] is described as follows: qHTS assay to identify small molecule agonists of H2AX (AID 1224845; active = well fitted activation curve with a large enough effect in the signal ratio in the repeat runs, not every such curve was filed as active; the % refers to the signal ratio). The procedure, abridged:
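Wild-type CHO-K1 cells plated overnight, then exposed 3 hr at 37C to compounds at 15 concentrations (0.76% DMSO). Lysed, then HTRF anti-pH2AX(S139)-cryptate/anti-H2AX-d2 detection after 24 hr at room temperature; emissions 665 and 620 nm.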

Experiment [20] can be described thus: qHTS assay to identify small molecule agonists of H2AX - cell viability counter screen (AID 1224847; calls by dose curve; also: top concentration of the series differs between compounds; nearly all actives have a fitted effect of over 30% in size). The procedure, abridged: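 Cells plated first: CHO-K1, 1000 per well in 10% FBS medium, incubated overnight at 37C. Then 15-point compound titration added (final DMSO 0.76%) for 3 hr. Finally CellTiter-Glo added and luminescence read.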
% is scaled to controls: 0 for no effect and ±100 for the full control effect.

Chain of Luciferin 4-monooxygenase (Photinus pyralis) (P08659 whole entry, looked up): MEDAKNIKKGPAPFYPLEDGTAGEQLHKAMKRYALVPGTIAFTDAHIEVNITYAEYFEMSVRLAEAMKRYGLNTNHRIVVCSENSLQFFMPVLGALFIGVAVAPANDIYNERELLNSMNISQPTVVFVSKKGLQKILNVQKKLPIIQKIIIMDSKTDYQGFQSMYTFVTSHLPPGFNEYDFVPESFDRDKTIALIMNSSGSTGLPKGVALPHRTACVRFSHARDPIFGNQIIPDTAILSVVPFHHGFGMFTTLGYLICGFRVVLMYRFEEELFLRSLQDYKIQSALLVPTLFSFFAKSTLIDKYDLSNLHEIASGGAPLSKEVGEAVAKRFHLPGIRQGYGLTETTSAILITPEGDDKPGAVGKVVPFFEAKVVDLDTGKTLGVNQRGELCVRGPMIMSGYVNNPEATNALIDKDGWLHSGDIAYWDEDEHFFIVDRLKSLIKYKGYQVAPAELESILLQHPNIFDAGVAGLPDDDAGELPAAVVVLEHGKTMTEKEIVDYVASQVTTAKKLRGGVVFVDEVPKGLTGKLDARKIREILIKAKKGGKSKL
Chain of Nuclear receptor subfamily 1 group I member 3 (Homo sapiens) (Q14994 whole entry, looked up): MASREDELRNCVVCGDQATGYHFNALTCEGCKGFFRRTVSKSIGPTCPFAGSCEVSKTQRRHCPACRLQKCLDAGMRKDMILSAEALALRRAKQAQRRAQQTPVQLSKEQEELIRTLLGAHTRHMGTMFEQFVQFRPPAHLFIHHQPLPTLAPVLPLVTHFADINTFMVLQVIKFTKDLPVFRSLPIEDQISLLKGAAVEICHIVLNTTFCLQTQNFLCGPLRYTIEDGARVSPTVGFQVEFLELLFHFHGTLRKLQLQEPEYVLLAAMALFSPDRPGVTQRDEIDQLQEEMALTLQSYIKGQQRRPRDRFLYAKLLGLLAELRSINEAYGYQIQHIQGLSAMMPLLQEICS
Chain of Thyrotropin receptor (Homo sapiens) (P16473 whole entry, looked up): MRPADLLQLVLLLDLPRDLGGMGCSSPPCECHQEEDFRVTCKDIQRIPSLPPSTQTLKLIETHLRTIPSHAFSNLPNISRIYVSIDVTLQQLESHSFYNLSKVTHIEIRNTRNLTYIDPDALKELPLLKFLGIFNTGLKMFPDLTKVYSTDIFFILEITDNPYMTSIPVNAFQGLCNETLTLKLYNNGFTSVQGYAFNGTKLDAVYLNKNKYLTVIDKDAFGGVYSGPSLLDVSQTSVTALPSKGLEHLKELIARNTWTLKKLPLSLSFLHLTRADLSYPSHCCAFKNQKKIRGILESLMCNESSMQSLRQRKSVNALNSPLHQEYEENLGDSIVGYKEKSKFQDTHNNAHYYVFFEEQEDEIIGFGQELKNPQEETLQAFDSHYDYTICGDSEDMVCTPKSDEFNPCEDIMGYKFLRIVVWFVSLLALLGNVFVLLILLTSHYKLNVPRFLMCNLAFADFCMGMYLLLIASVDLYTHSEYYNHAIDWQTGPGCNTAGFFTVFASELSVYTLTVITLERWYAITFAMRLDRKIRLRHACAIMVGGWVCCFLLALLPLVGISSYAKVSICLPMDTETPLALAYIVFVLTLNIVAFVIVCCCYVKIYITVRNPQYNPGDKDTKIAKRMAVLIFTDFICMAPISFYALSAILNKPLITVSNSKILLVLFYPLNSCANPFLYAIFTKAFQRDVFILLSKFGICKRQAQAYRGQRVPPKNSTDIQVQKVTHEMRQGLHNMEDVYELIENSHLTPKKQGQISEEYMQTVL

Consider `CC1=CC(=O)CC(C)(C)C1(O)/C=C/C(C)=C\C(=O)O` (stereo unspecified), for which the Potency result in [1], in experiment [2], in experiment [3], in experiment [4], in experiment [5] and in experiment [6] was “inactive” throughout. Also, the Potency result in experiment [7], in experiment [8], in [9], in experiment [10], in experiment [11] and in experiment [13] was “inactive” each time. In addition, the Potency result in [15], in experiment [16], in experiment [17] and in experiment [18] was “inactive” each time. Further, in experiment [12], the compound was called inactive. The activity change, positive = activation in experiment [14] is 4.36%.
In the case of `NC(=O)Nc1ccc(Cl)cc1`, the Potency entry in experiment [1], in [2], in experiment [3], in experiment [4], in experiment [5] and in [6] was “inactive” each time. For the same compound, the Potency result in [7], in experiment [8], in experiment [9], in experiment [10], in experiment [11] and in experiment [19] was “inactive” throughout. The Potency result in experiment [20], in experiment [13], in [15], in experiment [16] and in experiment [18] was “inactive” in each case. Further, in experiment [12], the call was inactive. In addition, the activity change, positive = activation in experiment [14] was 0.227%.
Regarding `CCCCCCCCSCCO`, the Potency entry in experiment [1], in experiment [3], in [4], in [5], in experiment [6] and in experiment [7] was “inactive” each time. The Potency entry in [8], in [9], in experiment [10], in [11], in experiment [19] and in experiment [20] was “inactive” throughout. The Potency result in [13], in experiment [15], in experiment [16], in [17] and in experiment [18] was “inactive” each time. Further, in experiment [2], the Potency was 71 µM (active). The compound was classed as inactive in experiment [12]. In experiment [14], the activity change, positive = activation is -3.95%.
Turning to `O=C(Nc1ccccc1)Nc1ccccc1`, the Potency entry in experiment [1], in experiment [3], in [4], in experiment [5], in [7] and in [8] was “inactive” in each case. For the same compound, the Potency result in experiment [11], in experiment [13], in [15], in [17] and in experiment [18] was “inactive” in each case. Moreover, the Potency in experiment [2] was 6.36 µM (active); in [6] it was 4.88 µM (active); in experiment [9], 10.9 µM (active). In addition, the result in [12] was inactive. Further, in experiment [14], the activity change, positive = activation was 28.3% (active).
As for `OC/C(Br)=C(\Br)CO`, the Potency result in [1], in experiment [2], in experiment [3], in [4], in experiment [5] and in experiment [6] was “inactive” each time. For the same compound, the Potency result in experiment [7], in [8], in experiment [9], in experiment [10], in experiment [11] and in experiment [19] was “inactive” each time. Besides, the Potency entry in experiment [20], in experiment [13], in experiment [15], in experiment [16], in experiment [17] and in experiment [18] was “inactive” in each case. Besides, in experiment [12], the compound was classed as inactive. Besides, the activity change, positive = activation in experiment [14] is 1.63%.
Consider `O=C(CS)OCCOC(=O)CS`, for which the Potency entry in experiment [1], in experiment [2], in experiment [3], in [4], in experiment [5] and in [6] was “inactive” throughout. The Potency result in experiment [7], in experiment [8], in experiment [10], in experiment [19], in [15] and in experiment [16] was “inactive” in each case. In addition, the Potency result in experiment [17] and in experiment [18] was “inactive” in each case. In addition, the compound was called inactive in experiment [12]. For the same compound, the activity change, positive = activation in experiment [14] is -27.9%.
On to `O=C(/C=C/c1ccccc1)OCCCc1ccccc1`, for which the Potency entry in experiment [1], in [3], in [4], in experiment [5], in [6] and in experiment [7] was “inactive” throughout. Besides, the Potency result in experiment [8], in [9], in experiment [10], in experiment [11], in experiment [13] and in [15] was “inactive” throughout. Also, the Potency entry in experiment [16], in [17] and in [18] was “inactive” in each case. The Potency in experiment [2] was 17.8 µM (active). Moreover, in [12], the compound was classed as inactive.
